Screening data as filed in PubChem BioAssay.
A selection: hits, their analogues and other compounds. The true share with any hit is near 6.9%.
NS3h inh CB: hepatitis C NS3 helicase inhibition, primary screen; NS3h Cy5-dT15 DNA binding, fluorescence polarization; inhibition, % at 100 µM; hit rate 1.6% among 16,000;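 active = inhibition above the average over every tested compound plus 3 SD, cut at about 40% in these data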
Cy5 interf NS3h: enhances or quenches Cy5 fluorescence in NS3h assay | fluorescence interference ratio at 100 µM | hit rate 6% among 16,000 | Cy5-dT15 DNA with NS3h, fluorescence interference; actives lie on both sides; signal over control mean, under 1 quenches;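 active = compound fluorescence over control fluorescence at most 0.8, a quencher, or at least a set upper limit, an enhancer; inactive = ratio between 0.8 and the set upper limit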
HCV NS3h conf: hepatitis C NS3 helicase inhibition, confirmation | shares compounds with NS3h inh CB | NS3h binding to Cy5-dT15 DNA, fluorescence polarization | inhibition, % at 100 µM | hit rate 20% among 240;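 active = percent inhibition of 50% or more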
SSB FP counter: counter-screen for HCV NS3 helicase inhibitors: E. coli SSB binding. AID 720486. inhibition, % at 100 µM. shares compounds with NS3h inh CB. E. coli SSB binding Cy5-dT15, fluorescence polarization. hit rate 40% among 240;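 active = inhibition of at least 50%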;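 also: displacers lower Cy5 polarization so higher inhibition means more SSB displaced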
Target sequence (P0AGE0 whole entry, looked up): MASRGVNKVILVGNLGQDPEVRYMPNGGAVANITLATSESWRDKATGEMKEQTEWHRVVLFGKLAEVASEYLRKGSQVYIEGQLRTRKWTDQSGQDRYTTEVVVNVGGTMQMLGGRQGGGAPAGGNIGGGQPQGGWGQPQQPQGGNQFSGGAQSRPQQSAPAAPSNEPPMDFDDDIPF
Cy5 SSB interf: enhances or quenches Cy5-DNA fluorescence with E. coli SSB; AID 720487; Cy5-dT15/E. coli SSB fluorescence interference; actives lie on both sides; shares compounds with NS3h inh CB; hit rate 8% among 240; fluorescence interference ratio at 100 µM;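 active = fluorescence interference ratio at or above 1.2, signal boosting, or at or below 0.8, signal quenching; inactive = ratio between 0.8 and 1.2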;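 also: ratio of compound well signal to mean negative control signal so 1 means no effect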
Cy5 interf conf: confirmation counter-screen for HCV NS3 helicase inhibitors: fluorescence interference | shares compounds with NS3h inh CB | Cy5-dT15 DNA/NS3h fluorescence interference counterscreen | fluorescence interference ratio at 100 µM, hits read low | hit rate 44% among 240;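 active = fluorescence interference ratio at or below 0.8 quencher or at or above a set limitenhancer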;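 also: ratio of compound fluorescence to mean of negative controls so 1 means no interference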
* hit, by the source's call; x = not tested or not shown.

SMILES	NS3h inh CB	Cy5 interf NS3h	HCV NS3h conf	SSB FP counter	Cy5 SSB interf	Cy5 interf conf
O=P(COCC1CCCO1)(c1ccccc1)c1ccccc1 (stereo not given)	0.7	1.03	x	x	x	x
COc1ccc(N2C(=O)C=CC2=O)cc1	83.9*	0.769*	48.9	0.5	1	0.773*
O=C(N/C(=C/c1cccs1)c1nc2ccccc2[nH]1)c1ccccc1	23.2	1.01	20.3	35.7	0.961	0.772*
O=C1CSC(=S)N1/N=C\c1ccccc1OS(=O)(=O)c1ccccc1	1.3	1.14	x	x	x	x
COc1cc([N+](=O)[O-])ccc1NC(=O)c1cc(-c2ccccc2)nc2ccccc12	10.9	1.03	x	x	x	x
COc1ccc(C2CC(c3ccccc3)=NN2C(C)=O)cc1 (stereo not given)	4.3	0.917	x	x	x	x
COc1cc(/C=C2/SC(=S)N(CCC(=O)Nc3ccccc3C(=O)O)C2=O)cc(OC)c1OC	17.2	0.896	x	x	x	x
O=C(COc1ccccc1[N+](=O)[O-])Nc1ccc2oc(-c3cccc(Cl)c3)nc2c1	-18.6	1.09	x	x	x	x
O=C(CSc1nc2ccccc2o1)OCC(=O)c1ccc(F)cc1	6.7	0.933	x	x	x	x
O=C(c1sc2ccccc2c1Cl)N1CCN(c2ccc(Cl)cc2[N+](=O)[O-])CC1	20.7	0.955	x	x	x	x
CCOC(=O)c1c(C)oc2ccc(OCc3ccccc3F)cc12	8.5	0.945	x	x	x	x
COCCCN1C(=O)/C(=C/c2ccc(N(C)C)cc2)SC1=S	30.9	1.02	x	x	x	x
N/C(Cc1cccc2ccccc12)=N/OC(=O)c1cccs1	11.9	0.976	x	x	x	x
Cc1ccsc1/C=C1\SC(=S)N(C2CCS(=O)(=O)C2)C1=O (stereo not given)	68.5*	1.33*	4.4	17.5	0.906	0.723*
Cc1cccc(C(=O)Oc2ccc(/C=C3/SC(=S)N(c4ccccc4)C3=O)cc2)c1	3.6	1.09	x	x	x	x
O=C1NC(=S)N/C1=C/c1ccc(OCc2cccc(C(=O)O)c2)cc1	61.6*	1.07	20.3	28.4	0.987	0.769*
COc1cccc(/C=C2/C(=O)NC(=O)N(c3cc(C)cc(C)c3)C2=O)c1O	15.5	1.07	x	x	x	x
COc1cccc(C2C3=C(CC(C)(C)CC3=O)OC3=C2C(=O)CC(C)(C)C3)c1OCC(=O)O	4.7	1.03	x	x	x	x
COc1ccc(-c2cc(-c3ccccc3)n[nH]2)c(O)c1	42.9*	1.26*	6.6	11.4	0.929	0.731*
CCN(CC)c1ccc(NC(=O)c2ccc(C)c([N+](=O)[O-])c2)cc1	12.9	1.03	x	x	x	x
Cc1cc(C)nc(NS(=O)(=O)c2ccc(NC(=O)COc3ccc4ccccc4c3)cc2)n1	-0.7	0.965	x	x	x	x
O=C(O)CC(C(=O)O)c1c[nH]c2ccccc12 (stereo not given)	-5.2	1.06	x	x	x	x
O=C1NC(=O)N(c2ccccc2F)C(=O)/C1=C/c1ccc(OCc2cccc(C(=O)O)c2)cc1	32.6	1.06	x	x	x	x
O=C(Nc1ccc2nn(-c3ccc(Cl)cc3)nc2c1)c1ccccc1I	-14.1	1.09	x	x	x	x
CC(=O)c1cccc(N2C(=O)C3C4C=CC(C4)C3C2=O)c1 (stereo not given)	2.2	1.06	x	x	x	x
SMILES	NS3h inh CB	Cy5 interf NS3h	HCV NS3h conf	SSB FP counter	Cy5 SSB interf	Cy5 interf conf
O=C(Nc1ccc(Cl)c(Cl)c1)C1CC(=O)N(c2cccc([N+](=O)[O-])c2)C1 (stereo not given)	38.7	1.08	0.2	13.8	0.967	0.941
CCOC(=O)c1c(NC(=O)Cc2cccs2)sc(C(=O)Nc2cc(C(F)(F)F)ccc2Cl)c1C	-4.6	0.932	x	x	x	x
O=C(/C=C/c1c[nH]c2ccccc12)c1ccc([N+](=O)[O-])cc1	42.6*	0.992	27.7	15.0	0.949	0.987
O=C1C=CC(=O)N1c1ccc(OC(F)F)cc1	46.2*	0.822	33.0	9.0	0.943	0.864
CCP(=O)(CC)c1ccccc1CO	2.5	1.08	x	x	x	x
CC1(C)CC(=O)C=C(Nc2ccc(NC3=CC(=O)CC(C)(C)C3)cc2)C1	43.9*	1.16	-0.8	7.8	1.03	0.804*
CN(C)c1ccc(N2C(=O)C=CC2=O)cc1	64.6*	0.96	42.5	16.3	1	0.757*
COC(=O)CNC(=O)c1cccc([N+](=O)[O-])c1	2.5	1.09	x	x	x	x
CSc1ccc(CN2CCN(S(C)(=O)=O)CC2)cc1	0.3	1	x	x	x	x
O=C(O)C1Nc2c(Cl)cc(Cl)cc2C2C=CCC12 (stereo not given)	96.6*	0.871	57.3*	103.6*	0.902	0.748*
COc1ccc2c(c1)C1C=CCC1C(C(=O)O)N2 (stereo not given)	84.4*	1.19	59.4*	108.5*	1.46*	0.944
O=[N+]([O-])c1ccc2c(c1)C1C=CCC1C(c1cccc(Cl)c1Cl)N2 (stereo not given)	6.9	0.971	x	x	x	x
CN(C1=NC(=O)S/C1=C\c1ccc([N+](=O)[O-])cc1)c1ccc(O)cc1	33.2	0.924	x	x	x	x
O=C1c2cc3ccccc3c(-c3ccccc3)c2C(=O)N1c1cccc(O)c1	18.9	0.991	x	x	x	x
COc1ccc(N2C(=O)C=C(Nc3ccccc3)C2=O)cc1	15.2	0.865	x	x	x	x
Cc1ccccc1N1C(=O)NC(=O)/C(=C\c2ccc(OCc3cccc(C(=O)O)c3)cc2)C1=O	42.3*	1.06	21.4	68.4*	0.912	0.803*
O=C(O)CCn1c(O)c(C2=c3cc([N+](=O)[O-])ccc3=NC2=O)sc1=S	28.0	0.935	8.7	28.4	0.935	0.774*
O=C(NCc1ccccc1)c1ccc(CN2CCN(Cc3ccccc3)CC2)cc1	2.3	0.931	x	x	x	x
CCc1ccc(-c2nc3cc(NC(=O)COc4ccccc4[N+](=O)[O-])ccc3o2)cc1	-3.0	1.08	x	x	x	x
O=C(/C=C/c1ccco1)NCc1ccc2c(c1)OCO2	2.9	0.94	x	x	x	x
CN(C)c1ccc(/C=C/C(=O)/C=C/c2ccc(N(C)C)cc2)cc1	5.8	0.977	x	x	x	x
CC(=O)COc1ccc2c(oc(=O)c3ccccc32)c1C	30.1	1.04	8.7	4.1	0.968	0.711*
Cc1c(Br)c(C(F)(F)F)nn1CC(=O)Nc1cc(C(F)(F)F)ccc1Cl	0.0	1.04	x	x	x	x
COc1ccccc1C(=O)N/C(=C\c1ccc(Br)cc1)C(=O)N1CCCCC1	7.5	0.966	x	x	x	x
Cc1c(C(=O)O)cccc1-n1c(C)ccc1C	97.0*	1.43*	66.9*	106.1*	0.936	0.951
SMILES	NS3h inh CB	Cy5 interf NS3h	HCV NS3h conf	SSB FP counter	Cy5 SSB interf	Cy5 interf conf
CC(O)c1ccc(NC(=O)c2cnn3c2NC(c2cccs2)CC3C(F)(F)F)cc1 (stereo not given)	4.8	1.02	x	x	x	x
Cc1cc(C(=O)O)ccc1-n1c(C)ccc1C	100.6*	1.37*	99.6*	108.5*	0.935	0.982
CN(C)c1ccc(/C=C(\NC(=O)c2ccccc2)C(=O)N/N=C\c2cc(O)ccc2[N+](=O)[O-])cc1	44.9*	0.646*	24.5	75.7*	0.791*	0.728*
O=C(O)Cc1c[nH]c2ccc(O)cc12	89.7*	0.808	78.5*	109.7*	0.879	0.911
COc1ccc(S(=O)(=O)N(CCc2ccccc2)CC(=O)Nc2ccc(Br)cc2)cc1OC	10.9	1.03	x	x	x	x
O=C(CCCN1C(=O)/C(=C\c2cccc(Br)c2)SC1=S)Nc1ccc(C(=O)O)cc1	30.1	0.989	24.5	4.1	0.975	0.974
O=C(c1ccccc1)N1CCN=C1c1ccccc1	-7.5	0.878	x	x	x	x
